From PubChem BioAssay (NCATS)
Inconclusive results are not listed. The source made the active and inactive calls. Calls follow the shape of the dose curve; as a rule, active = well fitted curve in the direction sought with a large enough effect; inconclusive = small, poorly fitted or top-dose-only effect, or another doubt; inactive = no such curve, though single readings can be large; an effect the other way counts as inactive or inconclusive.

What was measured:
[1] = Quantitative highthroughput screen to assess conditional lethalithy of NOMO1 cells grown in RPMI1640 with dialyzed fetal bovine serum (RPMI+ds) (AID 1963877); conditions: NOMO1 in RPMI+dialyzed FBS viability, ATP luminescence, 48 h; series mostly up to 45.8 µM; also: nearly all actives have a fitted effect of over 30% in size; also: potency is read from the fitted curve at half-maximal effect;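 as to viability: 100% = DMSO control wells and 0% = empty wells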
In short: (§1)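 Each medium arm—HPLM with 10% dialyzed FBS, or RPMI1640 with 5 mM glucose and 10% untreated or dialyzed FBS—was screened against an 11-point, 3-fold compound titration for 48 h at 37 °C, with CellTiter-Glo luminescence as endpoint.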

[2] = Quantitative highthroughput screen to assess conditional lethalithy of NOMO1 cells grown in Human Plasma-Like Medium with dialyzed fetal bovine serum (HPLM+ds) (AID 1963878); conditions: NOMO1 AML cells in HPLM+ds, CellTiter-Glo viability, 48 h; series mostly up to 45.8 µM; also: nearly all actives have a fitted effect of over 35% in size; also: potency is read from the fitted curve at half-maximal effect;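 as to viability: 100% = DMSO wells and 0% = empty wells on each plate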
In short: as §1

[3] = Quantitative highthroughput screen to assess conditional lethalithy of SEM cells grown in Human Plasma-Like Medium with dialyzed fetal bovine serum (HPLM+ds) (AID 1963882); conditions: SEM B-ALL cells in HPLM+ds, CellTiter-Glo viability, 48 h; series mostly up to 45.8 µM; also: nearly all actives have a fitted effect of over 35% in size; also: potency is read from the fitted curve at half-maximal effect
In short: as §1

[4] = Quantitative highthroughput screen to assess conditional lethalithy of P12 Ichikawa cells grown in Human Plasma-Like Medium with dialyzed fetal bovine serum (HPLM+ds) (AID 1963879); conditions: ATP luminescence, 48 h; Potency: viability; series mostly up to 45.8 µM; also: nearly all actives have a fitted effect of over 35% in size; also: potency is read from the fitted curve at half-maximal effect
In short: as §1

[5] = Quantitative highthroughput screen to assess conditional lethalithy of P12 Ichikawa cells grown in RPMI1640 with dialyzed fetal bovine serum (RPMI+ds) (AID 1963880); conditions: ATP luminescence, 48 h; Potency: P12-Ichikawa viability; series mostly up to 45.8 µM; also: nearly all actives have a fitted effect of over 35% in size; also: potency is read from the fitted curve at half-maximal effect;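 as to viability: 100% = DMSO wells and 0% = empty wells on each plate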
In short: as §1

[6] = Quantitative highthroughput screen to assess conditional lethalithy of P12 Ichikawa cells grown in RPMI1640 with untreated serum (RPMI+s) (AID 1963881); conditions: ATP luminescence, 48 h; Potency: viability; series mostly up to 45.8 µM
In short: as §1

[7] = Quantitative highthroughput screen to assess conditional lethalithy of SEM cells grown in RPMI1640 with unreated serum (RPMI+s) (AID 1963883); conditions: SEM B-ALL cells, CellTiter-Glo viability, 48 h; series mostly up to 45.8 µM; also: nearly all actives have a fitted effect of over 35% in size; also: potency is read from the fitted curve at half-maximal effect;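 as to viability: 100% = DMSO wells and 0% = empty wells without cells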
In short: as §1

[8] = Cellular viability qHTS for adrenocortical cancer (ACC) cell line SW-13 (AID 1963989); conditions: SW-13 ACC cells viability, CellTiter-Glo, 48 h; activity (max response): stronger effect = lower value;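 also: cells grown in serum-free medium with ITS supplement; % is scaled to controls: 0 for no effect and ±100 for the full control effect; nearly all actives have a fitted effect of over 65% in size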
In short: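 Here, serum-free SW-13 cultures were dosed up to 46 uM. Following 48 h, ATP-dependent luminescence (CellTiter-Glo) reported viable cells, and logistic modeling produced IC50 values.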

[9] = Cellular viability qHTS for adrenocortical cancer (ACC) cell line NCI-H295R (AID 1963990); conditions: CellTiter-Glo ATP luminescence, 48 h; series mostly up to 46.1 µM;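 also: 0% = DMSO only wells and -100% = full killing with cytotoxic reference compound; nearly all actives have a fitted effect of over 60% in size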
In short: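 Viability of NCI-H295R after 48 h of treatment (final up to 46 uM) measured through cellular ATP luminescence.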

[10] = Quantitative highthroughput screen to assess conditional lethalithy of SEM cells grown in RPMI1640 with dialyzed fetal bovine serum (RPMI+ds) (AID 1963884); conditions: SEM B-ALL cells, RPMI+dialyzed FBS, CellTiter-Glo viability, 48 h; series mostly up to 45.8 µM; also: nearly all actives have a fitted effect of over 35% in size; also: potency is read from the fitted curve at half-maximal effect;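 as to viability: 100% = DMSO control wells and 0% = empty wells without cells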
In short: as §1

CC(C)c1c(C(=O)Nc2ccccc2)c(-c2ccccc2)c(-c2ccc(F)cc2)n1CC[C@H](O)C[C@@H](O)CC(=O)O
inactive: Potency [3]
active: Potency [1] 16.6 µM | Potency [2] 18.7 µM

O=c1cc(-c2ccc(O)cc2)oc2cc(O)cc(O)c12
inactive: Potency [4] | Potency [5] | Potency [6] | Potency [3] | Potency [7] | activity (max response) [8] -18.3% | Potency [9]
active: Potency [1] 18.7 µM

CCOC(=O)[C@H](CCc1ccccc1)N[C@@H](C)C(=O)N1[C@@H](C(=O)O)C[C@H]2CCC[C@@H]21
active: Potency [1] 23.5 µM | Potency [2] 23.5 µM | Potency [7] 20.9 µM

CNC(=O)c1ccc(N2C(=S)N(c3cnc(C#N)c(C(F)(F)F)c3)C(=O)C23CCC3)cc1F
active: Potency [1] 2.35 µM
inactive: Potency [4] | Potency [5] | Potency [6] | Potency [3] | Potency [7] | Potency [10] | activity (max response) [8] 4.43%

C[C@]12CC[C@H](O)CC1=CC[C@@H]1[C@H]2CC[C@]2(C)C(c3cccnc3)=CC[C@H]12
inactive: Potency [1] | Potency [2] | Potency [5] | Potency [6] | Potency [3] | Potency [7] | Potency [10]

Cc1cc(C=c2sc3nc4ccccc4n3c2=O)c(C)n1-c1ccccc1
inactive: Potency [1] | Potency [2] | Potency [4] | Potency [5] | Potency [3] | Potency [7] | Potency [10]

O=c1[nH]c(=O)n([C@H]2C[C@@H](O)[C@@H](CO)O2)cc1F
active: Potency [1] 0.0148 µM | Potency [4] 0.0833 µM | Potency [5] 0.0743 µM | Potency [3] 0.0235 µM | Potency [7] 2.35 µM

NC(=O)NN=Cc1ccc([N+](=O)[O-])o1
inactive: Potency [1] | Potency [2] | Potency [5] | Potency [6] | Potency [3] | Potency [10]

COc1ccc2cc([S+]([O-])Cc3ncc(C)c(OC)c3C)nc2c1
inactive: Potency [1] | Potency [2] | Potency [4] | Potency [5] | Potency [6] | Potency [7]
active: Potency [10] 0.935 µM

O=C(Nc1ccccc1)Nc1ccc(-c2ccc(C(=O)[C@H]3CCC[C@H]3C(=O)O)cc2)cc1
inactive: Potency [4] | Potency [6] | Potency [3] | Potency [7] | Potency [10]
active: Potency [1] 6.62 µM

CC(O)=C(C#N)C(=O)Nc1ccc(C(F)(F)F)cc1
inactive: Potency [1] | Potency [2] | Potency [4] | Potency [6]

Cc1c(CCOc2ccc(C(=O)O)cc2)c2cc(Cl)ccc2n1C(c1ccccc1)c1ccccc1
active: Potency [4] 14.8 µM
inactive: Potency [1] | Potency [2] | Potency [7] | Potency [10] | activity (max response) [8] -0.782% | Potency [9]

OC[C@H]1O[C@@H](Oc2cc(O)cc(C=Cc3ccc(O)cc3)c2)[C@H](O)[C@@H](O)[C@H]1O
active: Potency [1] 2.35 µM
inactive: Potency [4] | Potency [5] | Potency [6] | Potency [3] | Potency [7] | Potency [10]

CCOC(=O)N1CCN([N+]([O-])=NOc2cc(ON=[N+]([O-])N3CCN(C(=O)OCC)CC3)c([N+](=O)[O-])cc2[N+](=O)[O-])CC1
inactive: Potency [1] | Potency [2] | Potency [4] | Potency [5] | Potency [6] | Potency [7] | Potency [10]

C=CC1=C(C(=O)O)N2C(=O)[C@@H](NC(=O)C(=NO)c3csc(N)n3)[C@H]2SC1
inactive: Potency [1] | Potency [2] | Potency [5] | Potency [6] | Potency [3] | Potency [7] | Potency [10]
